Compound activity from PubChem BioAssay.
Only some compounds are listed: those with a hit (about 0.52% of all), similar ones and a draw of the others.
KAT2A inh – inhibitors of human GCN5L2 histone acetyltransferase | AID 504327 | Q92830 | Potency, µM (series often up to 58.9 µM), inactives show top-dose activity change, negative = inhibition, usual class: inhibitors | GCN5L2 HAT assay, ThioGlo1 CoA-SH fluorescence | 0.21% of 390,000 active
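Enzyme at 20nM final was mixed with library compounds for 15 min at room temperature. Peptide H3(1-25) at 75uM, acetyl-CoA at 70uM and ThioGlo1 at 50uM were then added. Plates were read immediately and after 20 min (Ex340nm/Em540nm).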
USP2a block – inhibitors of human ubiquitin-specific protease USP2a; USP2 core, Ub-CHOP2 coupled fluorogenic reporter, 485/531; Potency, µM (top dose mostly 38.3 µM), without a hit: top-dose activity change, negative = inhibition, hits mostly inhibitors; 0.01% of 330,000 active;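 also: plate controls were DMSO wells for no effect and full inhibition by NEM control for full effect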
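Cell-free coupled assay: 10nM USP2 core preincubated 30min RT with compound in Tris-HCl pH 8.0/CaCl2/CHAPS buffer, then 25nM Ub-CHOP2 and 25nM reporter substrate; fluorescence (Ex 485/Em 531) read after 60min RT, normalized to NEM inhibition, concentration-response curves fitted.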
Tb PGK inh – inhibitors of T. brucei phosphoglycerate kinase; PGK/GAPDH coupled, Kinase-Glo luminescence, 60 min; Potency, µM (series often up to 57.5 µM), inactives show top-dose activity change, negative = inhibition, most hits filed as inhibitors; 0.043% of 380,000 active; AID 602233; also: nearly all actives have a fitted effect of over 60% in size
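Recombinant glycosomal PGK reaction used 1,3-bisphosphoglycerate generated in-well by GAPDH (100nM final) in 100mM TEA pH 7.6, 5mM MgCl2, 0.01% Tween-20. After 60 minutes at room temperature, ATP was read by Kinase-Glo Plus luminescence end-point.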
Tb PFK block – inhibitors of T. brucei phosphofructokinase; AID 485367; T. brucei PFK, ADP-Glo luminescence; Potency, µM (top dose mostly 57.5 µM), for inactives: top-dose activity, negative = inhibition, usual class: inhibitors; 0.17% of 330,000 active; O15648;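 also: 0% = uninhibited 1x PFK enzyme wells and -100% = no-enzyme wells; nearly all actives have a fitted effect of over 60% in size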
Target sequence (O15648 whole entry, looked up): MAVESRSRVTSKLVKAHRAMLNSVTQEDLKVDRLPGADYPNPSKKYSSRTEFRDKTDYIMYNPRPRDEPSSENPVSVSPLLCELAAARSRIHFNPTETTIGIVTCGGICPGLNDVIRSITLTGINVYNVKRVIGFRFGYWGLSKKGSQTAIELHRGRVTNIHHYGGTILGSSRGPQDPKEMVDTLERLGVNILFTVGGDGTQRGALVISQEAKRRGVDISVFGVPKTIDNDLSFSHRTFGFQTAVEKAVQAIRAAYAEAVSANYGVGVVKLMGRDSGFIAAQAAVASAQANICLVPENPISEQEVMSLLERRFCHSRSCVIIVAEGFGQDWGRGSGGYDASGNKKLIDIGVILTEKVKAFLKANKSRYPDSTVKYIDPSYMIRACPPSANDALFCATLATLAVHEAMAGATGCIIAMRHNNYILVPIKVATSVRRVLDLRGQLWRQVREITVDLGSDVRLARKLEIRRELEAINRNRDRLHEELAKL
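Luminescent ADP detection (ADP-Glo, two-step: ATP depletion then ADP-to-ATP conversion for luciferase) reported PFK activity after 45 min room-temperature reaction of 1.25 nM enzyme with 0.5 mM F6P and 0.1 mM ATP at pH 8.0.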
GLS inh – glutaminase GLS (human) inhibition; O94925; GLS enzymatic activity, qHTS titration; Potency, µM (series often up to 45.5 µM), without a hit: at the top dose activity change, negative = inhibition, hits mostly inhibitors; 0.21% of 410,000 active
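hKGA in 45 mM KH2PO4 (pH 8.2), 0.02% Tween-20 with compound, then 1mM L-Glutamine (stock as added) plus glutamate oxidase/HRP/Amplex red coupling mix. Fluorescence read initially and after 30 min at RT; signal change reflects glutamate formation.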
Active calls of the source: *; i = inactive; ? = inconclusive; · = no result shown; ! = not confirmed by another sample; [ ] = dose if it differs, or a comment. Calls follow the shape of the dose curve; as a rule, active = well fitted curve in the direction sought with a large enough effect; inconclusive = small, poorly fitted or top-dose-only effect, or another doubt; inactive = no such curve, though single readings can be large; an effect the other way counts as inactive or inconclusive. Unless noted, % is scaled to controls: 0 for no effect and ±100 for the full control effect; potency is read from the fitted curve at half-maximal effect.

SMILES	KAT2A inh	USP2a block	Tb PGK inh	Tb PFK block	GLS inh
O=[N+]([O-])c1ccccc1-c1ccc(/C=N/n2cnnc2)o1	38%	0%	-6%	-3%	-4%
COC/C=C/C1=CC2=CC(=O)C(C)(OC(=O)c3cnc4ccccc4n3)C(=O)C2=CN1c1ccc(CO)cc1 (stereo not drawn)	?	?	·	4.8µM*	·
CCCCOc1ccc(C(=O)NCc2nnnn2-c2ccc(C)c(C)c2)cc1	-12%	·	i	·	1%
CN(C)[C@H]1C(=O)C(C(=O)NCN2CCCC2)=C(O)[C@]2(O)C(=O)C3=C(O)c4c(O)cccc4[C@@](C)(O)[C@H]3C[C@@H]12	?	·	·	·	5µM*
COc1ccc2[nH]c3c4c(ccc3c2c1)C(=O)C=CC4=O	-1%	-6%	3%	12µM*	?
CCN(CC)CCOC(=O)c1ccc(N)cc1Cl	·	·	·	·	-3%
CS(=O)(=O)c1ccc2c(c1)sc1nc(=O)c(/C=C3/C=CC(=O)C(O)=C3)c(N)n12	?	13%	13µM*	-13%	-8%
CCC(=O)OC1CCC2C3CCc4cc(O)ccc4C3CCC12C (stereo not drawn)	·	·	·	·	-4%
CN1CCN(S(=O)(=O)c2ccc(N3CCN(c4ccc(O)cc4)CC3)c([N+](=O)[O-])c2)CC1	4%	4%	-3%	-14%	8.9µM*
Cc1nnc(N=c2ssnc2Cl)o1	2.8µM*	-1%	2%	?	?
CC(C)(S)C(=O)NC(CS)C(=O)O (stereo not drawn)	·	·	·	·	-1%
Cc1cc(C)cc(NC(=O)CCN2C(=O)c3ccccc3Sc3ncccc32)c1	-4%	·	i	·	3%
CC[n+]1c(/C=C/C=C/N(C(C)=O)c2ccccc2)sc2ccccc21	-29%	5%	-8%	3%	-5%
CN(CC(=O)Nc1cccc(F)c1)C(=O)c1cc(-c2ccco2)nc2ccccc12	-30%	-3%	?	-22%	?
COc1ccc(-n2nc(C(=O)NCC(=O)NC(C)C)c3ccccc3c2=O)cc1Cl	7.1µM*	0%	·	-4%	-1%
C/C(CC(=O)Nc1ccc2ccccc2c1)=N\NC(=O)c1cnccn1	-7%	0%	-5%	-3%	10%
CC(Oc1ccccc1)C(=O)Nc1ccccc1C(=O)OCc1cc(=O)n2nc(C(C)C)sc2n1 (stereo not drawn)	-8%	·	-9%	·	-6%
Cc1ccc(CN2CCC(CO)(CC3CCCCO3)CC2)o1 (stereo not drawn)	5%	-2%	-2%	3%	4%
COc1cc(C(=O)N/N=C/c2ccc(OC(=O)c3ccccc3)c(OC)c2)ccc1O	-9%	0%	-7%	2%	-5%
Cc1ccc(SSc2cc(C)ccc2N)c(N)c1	?	3%	-1%	21µM*	14%
CCCCCC(=O)Nc1cccc(C2=NOC3(C2)C[C@@H](C(N)=O)N(C(=O)c2cc([N+](=O)[O-])cc([N+](=O)[O-])c2)C3)c1 (stereo partly drawn)	15%	7%	-13%	-4%	1%
CCCCC(F)(F)[C@@]1(O)CC[C@H]2[C@H](CC(=O)[C@@H]2CCCCCCC(=O)O)O1	·	·	·	·	-11%
Cc1cc(O)c(C=O)c2c1C(=O)Oc1c(C)c(O)c3c(c1O2)C(O)OC3=O (stereo not drawn)	35µM*	·	·	·	·
Oc1ccc(-c2csc(-c3cccnc3)n2)cc1O	-15%	6%	-15%	-5%	3.5µM*
CC/C=C\C/C=C\C/C=C\C/C=C\C/C=C\CCCC(=O)O	-10%	·	·	·	32µM*
SMILES	KAT2A inh	USP2a block	Tb PGK inh	Tb PFK block	GLS inh
O=C(O)C1=CCC=CC1C(=O)O (stereo not drawn)	·	·	13µM*	·	11µM*
CC(C)(C)C(=O)Nc1cc(-c2cccc(Br)c2)nn1-c1ccccc1	-6%	·	-9%	·	7%
CCC(C)(C)OC(=O)N[C@@H](Cc1c[nH]c2ccccc12)C(=O)N[C@@H](CCSC)C(=O)N[C@@H](CC(=O)O)C(=O)N[C@@H](Cc1ccccc1)C(N)=O	·	·	·	·	-16%
O=C(O)Cc1cccc(OCCCN(Cc2cccc(C(F)(F)F)c2Cl)CC(c2ccccc2)c2ccccc2)c1	11µM*	·	·	·	·
COc1cc(OC)cc(-c2c(-c3cccs3)c3cc(-c4cc(OC)c(OC)c(OC)c4)ccc3n2C)c1	-12%	-3%	1%	-4%	1%
O=C(NCc1nc2ccccc2[nH]1)c1ccc(S(=O)(=O)N2CCOCC2)cc1	-4%	3%	22µM*	-3%	7%
Cc1ccc(S(=O)(=O)N2[C@@H](c3ccc(Br)cc3)C(C(=O)O)=CC[C@H]2c2ccc(Cl)cc2)cc1	?	-8%	-9%	2%	11%
CC1(C)SC2C(N3C(=O)C(c4ccccc4)NC3(C)C)C(=O)N2C1C(=O)O (stereo not drawn)	1%	·	·	·	28µM*
NCCCC(N)C(=O)O (stereo not drawn)	·	·	·	·	3%
CNC[C@@H]1CC[C@@H](N)[C@@H](O[C@H]2[C@H](O)[C@@H](O[C@H]3OC[C@](C)(O)[C@H](NC)[C@H]3O)[C@H](N)C[C@@H]2N)O1	·	·	·	·	-18%
OCC1OC(OC2C(CO)OC(OC3C(CO)OC(O)C(O)C3O)C(O)C2O)C(O)C(O)C1O (stereo not drawn)	·	·	·	·	0%
CCCC(=O)Nc1cccc(-c2cn3cccnc3n2)c1	-15%	-3%	4%	1%	5%
COC(=O)c1ccccc1NS(=O)(=O)c1ccc(O)c(C(=O)O)c1	-10%	0%	9%[11.5 µM]	38µM*	19%
Cc1ccccc1NC(=O)CC1SC(=O)N(c2ccccc2)C1=O (stereo not drawn)	-3%	-5%	1%	4%	47%
CC(C)c1cnc2c(c1SCc1ccc([N+](=O)[O-])cc1)c(=O)n(C)c(=O)n2C	9%	·	-9%	·	8%
COc1cc(C(=O)O[C@@H]2CC3CC[C@]2(C)C3(C)C)ccc1O	-11%	·	·	·	·
COc1ccc(NC(=O)c2cc(-c3ccc(F)cc3)no2)cc1OC	-18%	·	-6%	·	4%
Cc1cccc(NC(=O)CSc2nc3ccc(NC(=O)c4ccco4)cc3s2)c1	-12%	·	-5%	·	3%
Nc1ccccc1N=c1ssnc1Cl	28µM*	-1%	-5%	?	-9%
CCc1ccc(C2c3c(-c4ccccc4)n[nH]c3C(=O)N2c2ccc(C(=O)O)cc2)cc1 (stereo not drawn)	-6%	·	-13%	·	16µM*
CCOc1ccc(C(=O)NCCCCNC(=O)c2ccc(OCC)cc2)cc1	35µM*	1%	0%	1%	5%
COc1cc2cc(Oc3ccc4ccc(=O)oc4c3)c(=O)oc2cc1O[C@@H]1O[C@H](CO)[C@@H](O)[C@H](O)[C@H]1O	-25%	-1%	-24%	-2%	18µM*
C#CCOCCOCCOCCNc1nc(N2CCN(C(=O)CCCCCCCCCCNC(=O)[C@H](CO)n3cc(CCCCCN)nn3)CC2)nc(N2CCN(C(=O)CCCCCCCCCCNC(=O)[C@H](CCCN=C(N)N)n3cc(C[C@@H](C)CC)nn3)CC2)n1	-12%	?	·	24%	·
CC(=O)Nc1ccc2c3c(cccc13)C(=O)N(c1ccccc1)C2=O	22µM*	3%	-3%	0%	-17%
CCOC(=O)Cn1cccc1-c1nc(-c2ccc(OC)cc2)c(-c2ccc(OC)cc2)s1	·	·	·	·	1%
